Results reported in ChEMBL document CHEMBL3988442, “University of Dundee, Small-Polar-MMV Screening Library” (2021).

biological target: Shiga toxin 2 (Escherichia coli O157:H7) (UniProt P09385+P09386); test: E. coli 0.157:H7 Shiga Toxin SOP - stx2 screening assay; format: functional; set-up: scale not given: direction of the effect not stated beside the values; conditions: 30 µM

Point of comparison: `Cc1n[nH]c(C)c1C1CCCN1C(=O)NCC(=O)NC(C)(C)C` (stereo not given), Percent Effect -24.4%. Against it:
- CC(C)CNC(=O)[C@H]1CCS(=O)(=O)[C@@H]2CN(Cc3ccc(Cl)cc3)C[C@H]12 — higher, -5.7%
- CC(NCc1ccc(Cl)o1)c1nnc2n1CCCC2 (stereo not given) — lower, -31%
- O=C(NCCc1cccnc1)N1CCCC1c1ccsc1 (stereo not given) — higher, 1.93%
- Cc1ccc(NC(=O)N2CCC(NC(=O)c3ccc(C)o3)CC2)cc1 — higher, 25.3%
- Cc1ccc(CN(Cc2c[nH]cn2)C2CC(C)(C)NC(C)(C)C2)o1 — higher, 7.12%
- Cc1nc(N2CCCC2)nc2c1CCN(Cc1ccco1)CC2 — lower, -55.7%
- CC(C)Oc1ccccc1CNC(=O)N1CCC(n2cncn2)CC1 — lower, -31.1%
- O=C(c1cccs1)N1C[C@H]2CC[C@@]3(N=C(c4ccccc4)NC3=O)[C@H]2C1 — lower, -42.8%
- Cc1cccc(CN(Cc2ccc(C)o2)C2CC(C)(C)NC(C)(C)C2)n1 — higher, 3.65%
- COCCN1C[C@@H]2CCCO[C@@H]2[C@H](N(C)Cc2ccco2)C1 — higher, -6.84%
- O=C(CCCNc1ncccn1)N1CCCC(n2cccn2)C1 (stereo not given) — higher, 1.16%
- c1nc2n(n1)CC(NCc1nc(-c3ccsc3)no1)CC2 (stereo not given) — higher, 10.5%
- CCCNC(=O)CNc1cc(C#N)ccc1OCC — higher, -4.19%
- Cc1nc(C)n(CC2CN(c3ccc(C#N)cn3)CCO2)n1 (stereo not given) — higher, 19.5%
- CCC(C)NC(=O)Cc1c(C)nc2c(c1C)c(=O)[nH]n2C (stereo not given) — lower, -28.6%
- CN(C)C(=O)COC1COC2(CCN(S(C)(=O)=O)CC2)C1 (stereo not given) — higher, -11.5%
- Cc1ccc(NC2CCN(C(=O)c3ccsc3)CC2)nn1 — higher, -2.79%
- O=S(=O)(Cc1ccccc1)N1CCCn2cnc(CN3CCCC3)c2C1 — higher, -5.12%
- CCOc1ccc(C(=O)NS(=O)(=O)c2cncc(Br)c2)cc1OC — higher, -12%
- O=C(NCCNc1cnccn1)N1CCCC1 — higher, 2.11%
- COc1ccc(F)cc1S(=O)(=O)NCC(c1cccn1C)N(C)C (stereo not given) — higher, 9.89%
- CCCc1cc(=O)n(CC(N)=O)c(-n2nc(C)cc2C)n1 — higher, -3.82%
- CCn1cc(NC(=O)C2CCN(CCOC(C)C)CC2)cn1 — higher, 17.1%
- CC(C(=O)N1CCC(Nc2cccnn2)CC1)n1ccnc1 (stereo not given) — higher, 0.729%
- NC(=O)C(CNC(=O)Cc1ccc(F)cc1)Cc1ccc(F)cc1 (stereo not given) — lower, -30.7%
- CCOc1nc2cccnc2n(CC(=O)NCCOC)c1=O — higher, -9.03%
- Cc1cc(C)n(CC2CCCN2C(=O)c2c[nH]c3ncccc23)n1 (stereo not given) — higher, 26.8%
- CCn1c(=O)nc2n1C(=O)N(c1cccc(Cl)c1)C2 — lower, -43.9%
- CC(C)c1cc(NC(=O)CN2CCCC2Cn2cccn2)on1 (stereo not given) — higher, 29.8%
- O=C(CCOc1cccc(F)c1)N1CCCC(n2cncn2)C1 (stereo not given) — higher, 5.88%
- COCC(c1cccc(C(F)(F)F)c1)N(C)C(=O)c1cc(C)n[nH]1 (stereo not given) — higher, 24.9%
- Cc1cn2c(n1)CCC(NC(=O)c1nc(C)ncc1Cl)C2 (stereo not given) — higher, 12.5%
- CCNC(=O)[C@@H]1C[C@@H](NC(=O)c2cccnc2O)CN1Cc1ccsc1 — higher, 19.7%
- Cc1cccc(-c2ccc(C(=O)NCC3CCOC3)c(=O)[nH]2)c1 (stereo not given) — higher, 15.2%
- CCc1nc(CN2CCCC(NCc3ccc(C(N)=O)cc3)C2)no1 (stereo not given) — higher, -8.49%
- CC(=O)c1ccc(OCC(=O)NC(C)CCc2ccco2)cc1 (stereo not given) — higher, -18.5%
- COc1ccc(CNC(=O)CNc2cc3c(cc2Cl)OCCCO3)cc1 — higher, 0.898%
- c1cncc(COCc2nnc3n2CCN(Cc2ccoc2)C3)c1 — lower, -40.3%
- N#Cc1ccc(OCCN2CCc3c(ncn3C3CC3)C2)cc1 — lower, -40.3%
